Screening data (PubChem)
Only some compounds are listed: those with a hit (about 3.4% of all), similar ones and a draw of the others.
GPR151 ag – activates the human receptor GPR151 | AID 1508602 | Q8TDV0 | 650,000 compounds, 1% hits | activation, % at 11.2 µM | PathHunter beta-arrestin GPR151 cells, luminescence; in the data active = activation above about 4.9%;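 also: 0% = median of compound wells and 100% = cells with positive control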
Target sequence (Q8TDV0 whole entry, looked up): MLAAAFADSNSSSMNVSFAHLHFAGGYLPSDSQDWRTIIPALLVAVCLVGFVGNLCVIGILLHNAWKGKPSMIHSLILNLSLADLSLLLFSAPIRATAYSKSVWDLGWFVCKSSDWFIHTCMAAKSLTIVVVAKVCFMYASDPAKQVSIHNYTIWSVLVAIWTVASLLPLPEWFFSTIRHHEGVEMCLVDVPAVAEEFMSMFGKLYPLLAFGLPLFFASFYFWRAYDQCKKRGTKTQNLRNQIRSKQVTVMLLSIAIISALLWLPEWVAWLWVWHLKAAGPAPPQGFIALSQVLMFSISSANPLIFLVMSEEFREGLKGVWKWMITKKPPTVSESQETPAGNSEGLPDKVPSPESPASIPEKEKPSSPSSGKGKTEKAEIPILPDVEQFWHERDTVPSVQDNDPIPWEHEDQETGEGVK
MITF inh – human MITF inhibition, primary screen; O75030; AlphaScreen MITF homodimerization, bead proximity signal; inhibition, % at 2.6 µM; 650,000 compounds, 0.91% hits; in the data active = inhibition above about 50%;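 also: 0% = vehicle wells with protein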
FBW7 act – human FBW7 E3 ligase activation, primary screen; AlphaScreen FBW7–phospho-cyclin E peptide binding, activator screen; normalized activity (activation), % at 26.1 µM; Q969H0; 650,000 compounds, 0.13% hits; AID 1259310; in the data active = normalized activity above about 1.9%;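 also: purified mutant Fbw7 with reduced substrate affinity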
TEAD-YAP block – TEAD-YAP interaction inhibition; HEK-TIYL cells, TEAD-Gal4/YAP UAS-luciferase luminescence; inhibition, % at 9.12 µM; 640,000 compounds, 1.4% hits; in the data active = inhibition above about 32%;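 also: 0% = median of test compound wells and 100% = reference inhibitor wells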
MITF confirm – confirmation of human MITF inhibitors; 4,700 compounds, 16% hits; inhibition, % at 2.6 µM; AID 1259372; AlphaScreen MITF homodimerization, biotin/His-MITF beads; shares compounds with MITF inh;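 active = inhibition above a cutoff derived from the DMSO control wells, cut at about 28% in these data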;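 also: 0% = MITF dimer wells with DMSO only; inhibitors lower the bead chemiluminescence by keeping MITF from dimerizing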
AlphaScreen intf2 – AlphaScreen optical interference, counter-screen; shares compounds with MITF inh; inhibition, % at 2.6 µM; 4,700 compounds, 7.6% hits; AID 1259376; LysRS AlphaScreen counterscreen, signal interference, triplicate;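 active = inhibition above a cutoff derived from the DMSO control wells, cut at about 30% in these data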
Numbers without * were called inactive; . = no result given.

SMILES	GPR151 ag	MITF inh	FBW7 act	TEAD-YAP block	MITF confirm	AlphaScreen intf2
CCN(CC)C(=O)C1CCCN(Cc2ccc(OC)c(O)c2)C1 (configuration not stated)	0.6	29.1	-0.2	0.4	.	.
CCOC(=O)c1c(NC(=O)CCc2ccccc2)sc2c1CCN(C(=O)OCC)C2	-1.1	11.3	0.0	3.8	.	.
CCN1CCN(CCNC(=O)CCCN2C(=S)NC(C)(C)CC2C)CC1 (configuration not stated)	1.4	71.2*	-0.1	7.7	4.8	6.3
COc1ccc2c(c1OC)C(=O)N(c1ccc(Cl)c(Cl)c1)C2	2.3	-18.0	0.0	-41.8	.	.
COC(=O)c1ccc(CN2CCC(Cn3cnc4ccccc43)CC2)cc1	-0.9	81.7*	-0.4	15.6	7.2	19.7
O=C(c1ccccc1F)N1CCN(S(=O)(=O)c2ccc(F)cc2)CC1	-0.3	62.8*	-0.1	3.9	0.3	11.7
CCc1ccc(NS(=O)(=O)c2cn(CC(=O)OC)c3ccc([N+](=O)[O-])cc23)cc1	0.6	0.9	-0.2	3.1	.	.
O=C(CNC1CCCCC1)Nc1ccc(C(=O)N2CCCCC2)cc1	0.4	53.0*	0.3	0.3	6.7	13.5
OC[C@@H]1CCCN1c1ccnc2c(-c3cnn(Cc4ccccc4)c3)cnn12	0.7	11.1	-0.1	-57.5	.	.
CC1=NC2(CCN(S(C)(=O)=O)CC2)N=C1c1ccccc1	0.1	0.3	-0.8	-5.1	.	.
COc1ccccc1NC(=O)c1c(O)c2ccccc2n(C)c1=O	-0.8	9.3	0.1	5.6	.	.
COc1ccc(C(OCC(O)CNCCN(C)C)c2ccc(OC)cc2)cc1 (configuration not stated)	-1.1	66.7*	0.7	-2.2	10.9	10.4
CC1=C(C(=O)NC2CCCc3c2cnn3-c2ccc(F)cc2F)OCCO1 (configuration not stated)	0.1	8.3	0.2	29.5	.	.
COc1cc(CN2CCN(Cc3ccncc3)CC2)cc(OC)c1OC	-0.2	70.5*	-0.4	13.7	13.7	16.0
COc1cc(CN2CCN(S(=O)(=O)c3ccc(F)cc3)CC2)cc(OC)c1OC	1.7	51.5*	0.0	6.4	-1.9	6.7
CCOC(=O)c1c(Nc2ccccc2N)cc(C)nc1C	0.4	68.3*	0.1	-6.4	-3.2	5.2
COc1ccc(C2C(C(=O)OCCOc3ccccc3)=C(C)NC3=C2C(=O)CCC3)c(OC)c1 (configuration not stated)	4.0	4.5	0.1	14.6	.	.
C=CCc1cccc(Cl)c1OCCN1CCOCC1	-1.1	-21.8	0.3	-1.6	.	.
Cn1cccc1CN1CC[C@H]2[C@H](CCC(=O)N2Cc2ccc(F)cc2)C1	-1.6	5.9	0.0	6.9	.	.
COc1ccc(C(=O)Nc2nnc(C3CCCCC3)s2)cc1OC	-0.4	-0.6	0.3	-1.2	.	.
CCCCNCCOc1ccccc1F	-1.0	64.5*	-0.2	2.8	-3.8	-6.8
COc1ccc(C(=O)CNCC2CCCO2)cc1OC (configuration not stated)	0.3	68.8*	-0.2	1.6	-14.4	1.1
O=S(=O)(c1ccc(Cl)cc1)N1CCN(Cc2cccc(F)c2)CC1	-1.3	63.8*	-0.2	-7.2	-2.3	7.2
COc1ccc(CN2C(=O)C3C(C(=O)Nc4ccc(Cl)cc4)C4C=CC3(O4)C2C(=O)NC2CCCC(C)C2C)cc1 (configuration not stated)	-1.3	8.4	-0.1	-2.6	.	.
Cc1ccc(S(=O)(=O)N2CCN(Cc3ccccc3[N+](=O)[O-])CC2)cc1	3.3	77.5*	-0.1	1.4	9.2	15.0
SMILES	GPR151 ag	MITF inh	FBW7 act	TEAD-YAP block	MITF confirm	AlphaScreen intf2
Cc1c(C(=O)Nc2c(F)cccc2F)sc2ncn(Cc3cccc(F)c3)c(=O)c12	-0.4	-0.3	0.5	1.1	.	.
Cc1oc(-c2ccc(Cl)cc2)nc1CSCC(=O)NC1CC1	0.7	3.3	-0.6	-1.3	.	.
CC(=O)C1(c2ccccc2)CCN(c2nncc(-c3ccccc3C)n2)CC1	-2.5	-0.9	-0.3	13.9	.	.
COc1cccc(CN2CCN(Cc3cccc(Br)c3)CC2)c1OC	0.2	69.6*	-0.2	0.7	4.6	3.3
CCCC(=O)Nc1ccccc1C1(C)CC1	-1.1	59.3*	0.0	3.1	-3.3	-16.8
O=C(CN1C2=NCCCN2c2ccccc21)N1CCOCC1	-0.5	23.1	0.5	-17.8	.	.
CCc1ccccc1NC(=O)CCCN1C(=S)NC(C)(C)CC1C (configuration not stated)	-0.3	-2.7	-0.2	5.5	.	.
COc1cccc(C(=O)NCc2nnc(SCC(=O)N3N=C(c4cccs4)CC3c3ccc(C)cc3)n2-c2ccccc2)c1 (configuration not stated)	0.6	-12.2	-0.1	6.7	.	.
c1ccc(Oc2cccc(OCCOCCn3cncn3)c2)cc1	-2.0	72.3*	-0.2	-10.3	-4.9	-9.4
C/C(=N\NC(=O)c1ccccc1F)c1ccc2ccccc2c1O	-2.8	-3.8	0.1	-55.0	.	.
Cc1ccc(S(=O)(=O)N2CCCC2CNC(=O)C(=O)NCCO)cc1 (configuration not stated)	1.7	4.0	0.0	5.4	.	.
O=C1c2ccccc2C(=O)N1CCCc1nc2c3c4c(sc3ncn2n1)CCCC4	-0.9	6.5	0.7	-7.0	.	.
CCOc1ccc(/C=N/NC(=O)c2ccccc2C)cc1	-0.7	15.2	0.1	-21.4	.	.
C=CCNCCCOc1ccc(C(C)(C)C)cc1C	-0.6	31.6	0.1	-6.6	.	.
CC(=O)N1CCN(Cc2ccc3c(c2)CN(C/C(C)=C/c2ccco2)CCO3)CC1	-0.6	-1.6	0.0	-2.1	.	.
Cn1cccc1CN1CCN(C2CCCC2)CC1	4.3	69.8*	-0.1	-12.2	10.7	25.3
CCCCC[C@@](C)(O)/C=C/[C@@H]1[C@@H](C/C=C\CCCC(=O)OC)[C@@H](O)C[C@H]1O	0.9	6.3	.	.	.	.
C=CCn1nnnc1SCC(=O)c1ccc(Br)cc1	1.4	1.1	0.3	-0.7	.	.
CCc1ccccc1N1C(=O)CC(Sc2ncccc2C(=O)O)C1=O (configuration not stated)	1.7	-1.8	0.1	-0.3	.	.
Cc1ccc(OCCN(C)C)c([N+](=O)[O-])c1	-0.8	50.6*	0.1	-3.9	-3.1	7.2
COC(=O)C(C)CN1CCN(C)CC1 (configuration not stated)	0.1	59.7*	-0.2	-3.2	-22.9	-6.4
O=[N+]([O-])c1ccccc1S(=O)(=O)N1CCN(C2CCCCC2)CC1	-0.5	51.2*	-0.2	-0.3	9.5	17.2
Cc1ccc(-c2cc(C(=O)Nc3ccccc3Br)c3ccccc3n2)cc1	-0.4	56.0*	-0.1	-13.5	7.9	11.3
Cc1ccccc1OCC(=O)N/N=C/c1ccc(F)cc1	0.6	12.2	0.1	-1.7	.	.
O=C(c1ccncc1)N1CCN(Cc2cccc3ccccc23)CC1	-0.2	67.4*	-0.3	-4.8	-2.8	4.3
Cc1cc(C)cc(NC(=O)c2cnn3ccccc23)c1	-0.4	14.4	0.1	-42.5	.	.
O=C(CN1C(=O)C2CC=CCC2C1=O)NCc1ccccc1F (configuration not stated)	-0.9	5.0	0.0	2.3	.	.
